According to PubChem BioAssay (Tox21):
Several values for one entry are separate records, joined by “and”; a condition that tells them apart may be missing. Equal values may be shown once. Records with an inconclusive call do not appear. Where a call stands in place of a potency, no number is given. Some compounds were tested as several samples or in several runs, with calls that do not always agree. Activity calls are given as the source filed them. The call rests on the fitted dose curve; in most records, active means well fitted curve in the direction sought with a large enough effect in the repeat runs; inconclusive means weak or mixed curves; inactive means no such curve, though single readings can be large; an effect the other way counts as inactive or inconclusive.

experiment: A CellTox Green Cytotoxicity Assay to monitor cytotoxicity in HEK293 cells - 0 hour (AID 1224869); details: CellTox Green fluorescence; series mostly up to 76.8 µM
How it was run: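 HEK293 cells, 600/well, were preincubated 5 hours and then exposed to compounds at 37 C for up to 40 hours. A cell-impermeant cyanine dye staining dead-cell DNA was read by fluorescence at 0, 8, 16, 24, 32 and 40 h time points.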
Further: nearly all actives have a fitted effect of over 50% in size.
Potency means the concentration at half of the fitted maximal effect.

Row | SMILES | Potency
1 | CCCCCC[n+]1ccccc1 | inactive
2 | Nc1ccc(Cl)cc1 | inactive
3 | CCCCCCCCCCCCn1cc[n+](C)c1 | inactive
4 | CCCCCCCCCCCCCCCCn1cc[n+](C)c1 | inactive
5 | CN(C)[C@@H]1C(=O)C(C(N)=O)=C(O)[C@@]2(O)C(=O)C3=C(O)c4c(O)cccc4[C@@](C)(O)[C@H]3[C@H](O)[C@@H]12 | inactive
6 | CC(=O)[O][Hg][c]1ccccc1 | inactive
7 | Cc1cc(-c2ccc(N)c(C)c2)ccc1N | inactive
8 | N#CS | inactive
9 | CCCCCCn1cc[n+](C)c1 | inactive
10 | CCCCCCCCCCn1cc[n+](C)c1 | inactive
11 | CCCCCCCCn1cc[n+](C)c1 | inactive
12 | C=CCOC(Cn1ccnc1)c1ccc(Cl)cc1Cl (stereo not given) | inactive
13 | Cc1cc(Cl)ccc1OCC(=O)O | inactive
14 | CCCn1cc[n+](C)c1 | inactive
15 | CC(Cl)(Cl)C(=O)O | inactive
16 | CCCC[n+]1cccc(C)c1 | inactive
17 | CCCC[n+]1ccc(C)cc1 | inactive

Row | SMILES | Potency
18 | O=P1(N(CCCl)CCCl)NCCCO1 (stereo not given) | inactive
19 | CC[n+]1ccccc1 | inactive
20 | Nc1ccc(-c2ccc(N)c(Cl)c2)cc1Cl | inactive and 38.9 µM (active)
21 | Nc1ccccc1 | inactive
22 | Nc1ccc(-c2ccc(N)cc2)cc1 | inactive
23 | O=C(O)c1ccccc1O | inactive
24 | CCCC[n+]1ccccc1C | inactive
25 | O=C(O)COc1ccc(Cl)cc1Cl | inactive
26 | CCCC[N+]1(C)CCCC1 | inactive
27 | CC(=O)O | inactive
28 | COP(=O)(OC)OC=C(Cl)Cl | inactive
29 | COP(=O)(OC)C(O)C(Cl)(Cl)Cl (stereo not given) | inactive
30 | C[C@]12CCC(=O)C=C1CC[C@@H]1[C@@H]2CC[C@]2(C)C(=O)CC[C@@H]12 | inactive
31 | O=C(O)CC(O)(CC(=O)O)C(=O)O | inactive
32 | Oc1cccc2cccnc12 | inactive
33 | CCC[N+]1(C)CCCC1 | inactive

experiment: qHTS RealTime-Glo MT Cell Viability Assay in HepG2 cells - 40 hour (AID 1224870); details: RealTime-Glo luminescence; series mostly up to 76.8 µM
How it was run: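 Real-time viability: cells seeded at 600 per well together with NanoLuc and cell-permeant prosubstrate, compounds added after 5 h incubation. Luminescence tracked at 0, 8, 16, 24, 32 and 40 h of exposure.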

Row | SMILES | Potency
34 | CCCCCC[n+]1ccccc1 | inactive
35 | Nc1ccc(Cl)cc1 | inactive
36 | CCCCCCCCCCCCCCCCn1cc[n+](C)c1 | inactive and 39.2 µM (active) and 31 µM (active)
37 | CN(C)[C@@H]1C(=O)C(C(N)=O)=C(O)[C@@]2(O)C(=O)C3=C(O)c4c(O)cccc4[C@@](C)(O)[C@H]3[C@H](O)[C@@H]12 | inactive
38 | CC(=O)[O][Hg][c]1ccccc1 | 1.93 µM (active) and 1.95 µM (active) and 1.07 µM (active)
39 | Cc1cc(-c2ccc(N)c(C)c2)ccc1N | inactive
40 | N#CS | inactive
41 | CCCCCCn1cc[n+](C)c1 | inactive and 35.4 µM (active)
42 | CCCCCCCCCCn1cc[n+](C)c1 | inactive
43 | CCCCCCCCn1cc[n+](C)c1 | inactive
44 | C=CCOC(Cn1ccnc1)c1ccc(Cl)cc1Cl (stereo not given) | inactive
45 | Cc1cc(Cl)ccc1OCC(=O)O | inactive
46 | CCCn1cc[n+](C)c1 | 49.4 µM (active) and inactive
47 | CC(Cl)(Cl)C(=O)O | inactive
48 | CCCC[n+]1cccc(C)c1 | inactive and 49.6 µM (active)
49 | CCCC[n+]1ccc(C)cc1 | inactive

Row | SMILES | Potency
50 | O=P1(N(CCCl)CCCl)NCCCO1 (stereo not given) | inactive
51 | CC[n+]1ccccc1 | inactive and 34.8 µM (active)
52 | Nc1ccc(-c2ccc(N)c(Cl)c2)cc1Cl | inactive and 54.9 µM (active)
53 | Nc1ccccc1 | inactive
54 | Nc1ccc(-c2ccc(N)cc2)cc1 | inactive
55 | O=C(O)c1ccccc1O | inactive
56 | CCCC[n+]1ccccc1C | inactive
57 | O=C(O)COc1ccc(Cl)cc1Cl | inactive
58 | CCCC[N+]1(C)CCCC1 | inactive and 43.9 µM (active)
59 | CC(=O)O | inactive
60 | COP(=O)(OC)OC=C(Cl)Cl | inactive
61 | COP(=O)(OC)C(O)C(Cl)(Cl)Cl (stereo not given) | inactive
62 | C[C@]12CCC(=O)C=C1CC[C@@H]1[C@@H]2CC[C@]2(C)C(=O)CC[C@@H]12 | inactive
63 | O=C(O)CC(O)(CC(=O)O)C(=O)O | inactive
64 | Oc1cccc2cccnc12 | inactive and 3.09 µM (active)
65 | CCC[N+]1(C)CCCC1 | inactive and 34.9 µM (active)
